From PubChem BioAssay (NCATS)
Inconclusive results are not listed. Calls of active or inactive are those of the source. The call rests on the fitted dose curve; in most records, active means well fitted curve in the direction sought with a large enough effect; inconclusive means small, poorly fitted or top-dose-only effect, or another doubt; inactive means no such curve, though single readings can be large; an effect the other way counts as inactive or inconclusive.

Tests used:
[1] = qHTS of pediatric cancer cell lines to identify multiple opportunities for drug repurposing: Primary screen for A673 cells (AID 1347092); further: nearly all actives have a fitted effect of over 45% in size
Outline: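 A673 cells (500-1,000 cells/well in growth media) were pre-incubated 5 h at 37 degrees C, then exposed to compounds for 48 h. Viability was read as CellTiter-Glo luminescence; concentration-response curves came directly from the primary screen.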

[2] = qHTS of pediatric cancer cell lines to identify multiple opportunities for drug repurposing: Primary screen for SK-N-MC cells (AID 1347093); further: series mostly up to about 46 µM
Outline: (§1)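 Metabolically active cells were quantified by ATP-dependent luminescence (CellTiter-Glo, 15 min at room temperature) following 48 h treatment. Cells had been plated at 500-1,000 per well and settled for 5 h beforehand.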

[3] = qHTS of pediatric cancer cell lines to identify multiple opportunities for drug repurposing: Primary screen for BT-37 cells (AID 1347094); further: series mostly up to about 57 µM
Outline: (§2)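 Phenotypic viability qHTS, 48 h compound exposure, CellTiter-Glo luminescence read-out; multi-concentration dosing so that potency and efficacy derive directly from the primary screen's curves.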

[4] = qHTS of pediatric cancer cell lines to identify multiple opportunities for drug repurposing: Primary screen for NB-EBc1 cells (AID 1347095)
Outline: as §2

[5] = qHTS of pediatric cancer cell lines to identify multiple opportunities for drug repurposing: Primary screen for U-2 OS cells (AID 1347096); further: nearly all actives have a fitted effect of over 50% in size
Outline: (§3)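 Cells (500-1,000/well) in growth media were settled 5 h at 37 degrees C, then given compounds for 48 h. Viability was read as CellTiter-Glo luminescence. Primary runs used MIPE at 11 points (0.78 nM-46 µM) and NPC at 8 points (0.59 nM-46 µM); follow-ups used 11 points.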

[6] = qHTS of pediatric cancer cell lines to identify multiple opportunities for drug repurposing: Primary screen for Saos-2 cells (AID 1347097); further: nearly all actives have a fitted effect of over 40% in size
Outline: as §2

[7] = qHTS of pediatric cancer cell lines to identify multiple opportunities for drug repurposing: Primary screen for SK-N-SH cells (AID 1347098);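 further: DMSO served as neutral control and bortezomib at 2.3 µM as positive control; nearly all actives have a fitted effect of over 65% in size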
Outline: (§4)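 Cells (500-1,000/well) rested 5 h, then received compounds for 48 h; metabolically active cells were measured by CellTiter-Glo luminescence. Final concentrations spanned up to 46 µM (MIPE, 11-point) or 0.59 nM-46 µM (NPC, 8-point) in primary screens, 11-point in follow-ups.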

[8] = qHTS of pediatric cancer cell lines to identify multiple opportunities for drug repurposing: Primary screen for NB1643 cells (AID 1347099); further: nearly all actives have a fitted effect of over 50% in size
Outline: as §2

[9] = qHTS of pediatric cancer cell lines to identify multiple opportunities for drug repurposing: Primary screen for LAN-5 cells (AID 1347100)
Outline: as §3

[10] = qHTS of pediatric cancer cell lines to identify multiple opportunities for drug repurposing: Primary screen for BT-12 cells (AID 1347101); further: nearly all actives have a fitted effect of over 25% in size
Outline: as §4

[11] = qHTS of pediatric cancer cell lines to identify multiple opportunities for drug repurposing: Primary screen for Rh18 cells (AID 1347102); further: nearly all actives have a fitted effect of over 65% in size
Outline: as §3

[12] = qHTS of pediatric cancer cell lines to identify multiple opportunities for drug repurposing: Primary screen for RD cells (AID 1347104); further: nearly all actives have a fitted effect of over 55% in size
Outline: as §2

[13] = qHTS of pediatric cancer cell lines to identify multiple opportunities for drug repurposing: Primary screen for MG 63 (6-TG R) cells (AID 1347105); further: nearly all actives have a fitted effect of over 50% in size
Outline: as §2

[14] = qHTS of pediatric cancer cell lines to identify multiple opportunities for drug repurposing: Primary screen for control Hh wild type fibroblast cells (AID 1347106);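 further: series mostly up to about 46 µM; a drop in luminescence marks cytotoxicity and a rise apparent proliferation; nearly all actives have a fitted effect of over 55% in size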
Outline: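 Viability after 48 h compound treatment at 37C, 500-1,000 cells/well, read as ATP luminescence with CellTiter-Glo. Primary screens used 11-point (MIPE, 0.78 nM-46 µM) or 8-point (NPC, 0.59 nM-46 µM) final concentrations; follow-up screens used 11-point dilutions.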

[15] = qHTS of pediatric cancer cell lines to identify multiple opportunities for drug repurposing: Primary screen for Rh30 cells (AID 1347107); further: series mostly up to about 46 µM; nearly all actives have a fitted effect of over 75% in size
Outline: as §3

[16] = qHTS of pediatric cancer cell lines to identify multiple opportunities for drug repurposing: Primary screen for Rh41 cells (AID 1347108);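 further: series mostly up to about 46 µM; luminescence drop marks cytotoxic hits; nearly all actives have a fitted effect of over 70% in size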
Outline: as §2

[17] = qHTS of pediatric cancer cell lines to identify multiple opportunities for drug repurposing: Primary screen for OHS-50 cells (AID 1347103); further: nearly all actives have a fitted effect of over 40% in size
Outline: as §4

[18] = qHTS of pediatric cancer cell lines to identify multiple opportunities for drug repurposing: Confirmatory screen for NB1643 cells (AID 1347109); further: nearly all actives have a fitted effect of over 45% in size
Outline: as §3

[19] = qHTS of pediatric cancer cell lines to identify multiple opportunities for drug repurposing: Confirmatory screen for A673 cells (AID 1347110); further: nearly all actives have a fitted effect of over 65% in size
Outline: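 A673 cells seeded at 500-1,000 cells/well, rested 5 h, then dosed; primary MIPE 11-point (0.78 nM to 46 µM), NPC (0.59 nM to 46 µM); confirmatory 11-point. CellTiter-Glo luminescence after 48 h.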

[20] = qHTS of pediatric cancer cell lines to identify multiple opportunities for drug repurposing: Confirmatory screen for SK-N-MC cells (AID 1347111);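 further: cells exposed to compound for 48 h before the readout; nearly all actives have a fitted effect of over 70% in size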
Outline: as §1

Measured: Potency

CC(Cc1ccccc1)(NC(=O)CN)c1ccccc1 (stereo not given)
not listed: [17] | [18] | [19] | [20]
inactive: all other assays above

CCN1CCCC1=O
not listed: [10] | [18] | [19] | [20]
inactive: all other assays above

Cc1c(C(C)C)c(=O)n(-c2ccccc2)n1C
not listed: [17] | [18] | [19] | [20]
inactive: all other assays above

CC(=O)Nc1c(I)cc(I)c(C(=O)O)c1I
not listed: [13] | [18] | [19] | [20]
inactive: all other assays above

CCCC(=O)O[C@]1(C(=O)CO)CC[C@H]2[C@@H]3CCC4=CC(=O)CC[C@]4(C)[C@H]3[C@@H](O)C[C@@]21C
not listed: [17]
inactive: all other assays above

NCCc1ccn[nH]1
not listed: [17] | [18] | [19] | [20]
inactive: all other assays above

Cc1cc(=O)n(-c2ccccc2)n1C
not listed: [17] | [18] | [19] | [20]
inactive: all other assays above

Cc1nc2n(c(=O)c1CCN1CCC(c3noc4cc(F)ccc34)CC1)CCC[C@H]2O
not listed: [10] | [18] | [19] | [20]
inactive: all other assays above

Cc1c(C(N)=O)cc([N+](=O)[O-])cc1[N+](=O)[O-]
not listed: [10] | [18] | [19] | [20]
inactive: all other assays above

CCN1CCC[C@H]1CNC(=O)c1c(OC)ccc(Br)c1OC
not listed: [17] | [18] | [19] | [20]
inactive: all other assays above

O=c1[nH]c(=O)n([C@H]2CCCO2)cc1F
not listed: [8] | [18] | [19] | [20]
inactive: all other assays above

COc1cc(/C=C/C(=O)O[C@H]2CC[C@]34C[C@]35CC[C@]3(C)[C@@H]([C@H](C)CCC=C(C)C)CC[C@@]3(C)[C@@H]5CC[C@H]4C2(C)C)ccc1O
not listed: [10] | [13] | [17] | [18] | [19] | [20]
inactive: all other assays above

CC(C)COC(=O)c1ccc(N)cc1
not listed: [7] | [18] | [19] | [20]
inactive: all other assays above

Cc1ccc(C(=O)C(C)CN2CCCCC2)cc1 (stereo not given)
not listed: [10] | [18] | [19] | [20]
inactive: all other assays above
